Assay outcomes as filed in PubChem.
This is a sample that favours compounds with a hit; in the whole collection about 10% have one here.
SARS PLpro yeast-1: SARS-CoV PLP inhibition in yeast | Potency, µM (top dose mostly 32.9 µM), for the others: at the top dose activity, positive = growth rescue, hits mostly activators | 330,000 compounds, 0.19% hits | S. cerevisiae expressing SARS-CoV PLpro, growth rescue; also: potency is read from the fitted curve at half-maximal effect; 0% is about no effect; nearly all actives have a fitted effect of over 55% in size
Pf growth 48h: inhibits P. falciparum growth in the first generation, 48 h | AID 504832 | P. falciparum luciferase growth in erythrocytes, 48 h | Potency, µM (titrated, usually from 28.7 µM), inactives show at the highest dose activity change, negative = inhibition, usual class: inhibitors | 310,000 compounds, 5.9% hits; active = well fitted inhibition curve with a large enough effect; inconclusive = small, poorly fitted or top-dose-only effect, or another doubt; inactive = no such curve, though single readings can be large or run the other way; also: potency is read from the fitted curve at half-maximal effect; % is scaled to controls: 0 for no effect and ±100 for the full control effect
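Here the parasites carry a stable luciferase gene and grow inside erythrocytes in Albumax-based RPMI medium with compound for one erythrocytic cycle. Activity is scored as loss of luminescent signal.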
Pf growth 96h: P. falciparum growth inhibition at 96 hour, primary screen for plastid delayed-death inhibitors. P. falciparum luciferase reporter growth, 96 h. Potency, µM (series often up to 28.7 µM), inactives show top-dose activity change, negative = inhibition, hits mostly inhibitors. 320,000 compounds, 6.9% hits. AID 504834; active = well fitted inhibition curve with a large enough effect; inconclusive = small, poorly fitted or top-dose-only effect, or another doubt; inactive = no such curve, though single readings can be large or run the other way; also: potency is read from the fitted curve at half-maximal effect; % is scaled to controls: 0 for no effect and ±100 for the full control effect
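Compounds incubated with erythrocytes infected by luciferase-expressing P. falciparum (2% hematocrit, 0.05% parasitemia final) for 96 hours, 37 C in 5% CO2. Growth inhibition scored as decreased luciferase luminescence.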
NS1 inh: blocks influenza NS1 protein function. AID 2326. 270,000 compounds, 0.4% hits. Potency, µM (titrated, usually from 46.1 µM), without a hit: at the top dose activity, positive = more growth; also: potency is read from the fitted curve at half-maximal effect; actives are rising curves; nearly all actives have a fitted effect of over 50% in size
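Compounds were scored for reversing the slow growth caused by influenza A NS1 in S. cerevisiae, measured by optical density at 600 nm. Assay medium contained 2% galactose at pH 6.0; NS1-free yeast of the same strain were the positive control.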
SARS PLpro yeast-2: Inhibits SARS-CoV PLP in yeast, hit validation. shares compounds with SARS PLpro yeast-1. yeast expressing SARS-CoV PLpro, growth phenotype rescue. calls only. 1,000 compounds, 19% hits; call rule not given here
The depositor's hits bear a star; i = inactive; ? = inconclusive; / = no result given; + = active, no number; [ ] = dose if it differs, or a comment. Unless noted, calls follow the shape of the full dose curve.

SMILES	SARS PLpro yeast-1	Pf growth 48h	Pf growth 96h	NS1 inh	SARS PLpro yeast-2
Cc1n[nH]c(C)c1CCCCOc1ccccc1[N+](=O)[O-]	-5%	34%	?	-8%	/
C#CCSc1nnc(CSc2nc3ccccc3s2)n1-c1ccccc1	?	-17%	/	-13%	?
Cc1cc(/C=N/n2c(COc3ccccc3)nc3ccccc3c2=O)c(O)c([N+](=O)[O-])c1	2.5µM*	0%	0%	-9%	+
CC(Sc1n[nH]c(-c2ccccc2F)n1)C(=O)Nc1ccc(S(N)(=O)=O)cc1 (configuration not stated)	?	?	?	/	i
CN(C)S(=O)(=O)c1ccc(/C(O)=C2/C(=O)C(=O)N(Cc3cccnc3)C2c2ccncc2)cc1 (configuration not stated)	10µM*	93%	/	-6%	i
CCOc1ccc(NC(=O)CC2S/C(=N/N=C3CCCCCC3)NC2=O)cc1 (configuration not stated)	?	?	?	0%	i
CC(C)(C)C(=O)Nc1cc2c3c(c1)CCC(=O)N3CCC2	-2%	17%	9%	16%	/
Oc1c(C(c2ccc(Cl)cc2)N2CCCC2)cc(Cl)c2cccnc12 (configuration not stated)	/	3.3µM*	1.9µM*	29%	i
CSc1nnc(COc2ccc(C)cc2)n1N	?	29%	7%	8%	i
CC(=O)N/C(=C/c1ccccc1)C(=O)NC(Cc1ccccc1)C(=O)O (configuration not stated)	?	8%	-7%	-10%	i
Cc1ccc(CNC(=O)c2cn(C3CCCCC3)c(=O)c3c2c2ccccc2n3C)o1	?	/	52%	15%	+
Cc1cnc(NC(=O)c2c(Cl)cnn2C)s1	-8%	28%	10%	-7%	/
O=C(CCNS(=O)(=O)c1ccc(Br)cc1)NC1CCC(O)CC1 (configuration not stated)	1%[6.58 µM]	-3%	5%	/	/
CCn1c(SCC(=O)Nc2nnc(C)s2)nc2c(c1=O)SC(C)C2 (configuration not stated)	-13%	?	-9%	-5%	/
O=C(CCNC(=O)c1ccccc1Cl)Nc1ccc(Cl)c(C(F)(F)F)c1	3.5µM*	44%	?	-17%	i
O=C(Nc1ccccc1Cl)c1cccc(COc2cc(Cl)ccc2Cl)c1	?	/	86%	0%	i
Cc1ccc(/C=N/Nc2nc3ccccc3[nH]2)s1	2.8µM*	?	?	-15%	i
CCc1nc(Nc2ccc(OC)c(OC)c2)c2nnn(Cc3ccccc3Cl)c2n1	18µM*	?	-12%	3%	+
Cc1ccc(S(=O)(=O)N2CCCCC2)cc1NC(=O)COC(=O)C1(C)CC1(Cl)Cl (configuration not stated)	-3%	?	?	/	/
CC(C)CC(=O)N1CCN(c2ccc([N+](=O)[O-])cc2Cl)CC1	-35%	1%	38%	-20%	/
O=C(Cn1nc(Cl)nc1Cl)c1ccc2c(c1)OCCO2	11µM*	13%	-21%[5.75 µM]	-144%	?
COc1ccc(/C=N/NC(=O)c2nc(-c3ccccc3)n(-c3ccccc3)n2)c(O)c1	2.8µM*	?	11%	7%	+
Cn1ncc(Cl)c1C(=O)N/N=C/c1ccccn1	?	18%	-10%	-5%	+
CCOc1ccc(N2C(=O)CC(SC(=NC)Nc3ccc4c(c3)OCO4)C2=O)cc1 (configuration not stated)	?	/	16%	5%	?
NC(=S)N/N=C\c1ccccc1OCc1ccccc1	11µM*	-11%	?	10%	+
SMILES	SARS PLpro yeast-1	Pf growth 48h	Pf growth 96h	NS1 inh	SARS PLpro yeast-2
COc1ccccc1NNC(=O)c1cc(C(C)(C)C)nn1Cc1ccccc1	0%	?	?	-1%	/
COc1ccccc1-c1nnn(CC#N)n1	?	-3%	-18%	-2%	i
Nc1ncnc2c1ncn2C1OC(C(=O)NC2CC2)C(O)C1O (configuration not stated)	/	3%	11%	/	/
Cc1cnc(C(=O)OCc2csc(CC(=O)Nc3ccccc3C)n2)cn1	0%	?	-18%	13%	/
CC(C)COc1cccc(C(=O)N(C)CC(=O)Nc2cccc3ccccc23)c1	14µM*	/	/	/	i
O=C(Cc1c(F)c(F)c(F)c(F)c1F)Nc1nc(-c2ccccc2)cs1	0%	-11%	-6%	-86%	/
Cc1cc(Cl)ccc1NC(=O)NC1CCN(S(=O)(=O)c2ccc(F)cc2)CC1	?	/	?	9%	?
CCOc1ccc(NC(=O)NC2CCOC(C)(C)C2)cc1 (configuration not stated)	?	?	3%	-8%	i
CCNC(=S)NNC(=O)C1CCCCC1	4µM*	/	25%	8%	i
c1ccc2c(CCNCc3ccc4c(c3)OCO4)c[nH]c2c1	?	?	73%	9%	i
c1ccc(C[C@@H](Nc2cccnc2)c2ccccc2)cc1	/	/	/	-10%	/
N#CCSc1ccc2nc(-c3ccccc3)cn2n1	-23%	134%	127%	-1%	/
COc1ccc(NCN2C(=O)CCC2=O)cc1	?	/	20%	-10%	i
CCC(=NNC(=O)c1ccc2c(c1)nc(C)n2CC)c1cc(F)ccc1O	10µM*	/	/	/	i
Cc1cccc(S(=O)(=O)c2c(N)n(/N=C/c3cccnc3)c3nc4ccccc4nc23)c1	-2%	-20%	/	-90%	/
COCCNC(=O)c1cccc(OC2CCN(Cc3cccc(SC)c3)CC2)c1	3%	2%	?	14%	/
CCOC(=O)CN(C(=O)CSc1nnc(CNc2ccc(F)cc2)n1CC)c1ccc(F)cc1	4%	?	/	14%	/
O=C(Cn1nnc(-c2ccccc2F)n1)Nc1ccc2c(c1)OCO2	?	/	22%	-2%	i
C[C@]12c3[nH]c4cc(-c5ccco5)ccc4c3CCN1C(=O)[C@@H](CC(=O)NCCCn1ccnc1)C[C@@H]2C(=O)N1CCOCC1	?	/	/	/	i
Cc1cc(NCCCn2ccnc2)n2nc(C)c(-c3ccc(Cl)cc3)c2n1	16%	/	2%	-2%	/
CCC(=O)Nc1ccc(N2CCN(Cc3ccccc3)CC2)cc1	0%	?	13%	0%	/
C=CCn1c(SCC(=O)Nc2cc(C)ccc2OC)nnc1-c1ccco1	?	-24%	-24%	-53%	i
O=C(CSc1nccc(=O)[nH]1)NC1CCCCCC1	9%	/	/	/	/
O=C(NCCc1ccc(Cl)cc1)/C(=C/c1cccnc1)NC(=O)c1ccccc1	16µM*	-3%	?	5%	i
O=C(CC(NC(=O)c1ccccc1)c1ccccc1)Nc1cccc2ccccc12 (configuration not stated)	?	?	28%	10%	i
Cc1occc1C(=O)N/N=C/c1ccc(Cl)c([N+](=O)[O-])c1	?	7%	-7%	-11%	?
CCOC(=O)N1CCC(N2Cc3cccc(C(=O)N4CCN(C5CCCCC5)CC4)c3C2=O)CC1	20µM*	/	?	-9%	i
Cc1cc(Nc2ccccc2)n(-c2ccccc2)n1	-2%	-13%	29%	-12%	/
CCOC(=O)C1CCCN(C(=O)c2ccccc2NC(C)=O)C1 (configuration not stated)	-4%	-3%	/	1%	/
CCc1ccc(Oc2cc(C)nc(N)n2)cc1	16µM*	191%	214%	9%	i
